Assay results as given in PubChem BioAssay AID1568 (National Center for Advancing Translational Sciences (NCATS), 2009).
Inconclusive results are not listed. The source made the active and inactive calls. Calls follow the shape of the dose curve; as a rule, active = well fitted curve in the direction sought with a large enough effect; inconclusive = small, poorly fitted or top-dose-only effect, or effect the other way, or another doubt; inactive = no such curve, though single readings can be large or run the other way.

Experiment: Cell Viability Secondary Assay to Characterize qHTS Inhibitors of the Interaction of Thyroid Hormone Receptor and Steroid Receptor Coregulator 2
Conditions: cell viability counter-screen, qHTS titration; series mostly up to 29.9 µM; activity change, negative = cytotoxicity: at the top concentration
Excerpt: NIH Molecular Libraries Probe Production Network [MLPCN]
NIH Chemical Genomics Center [NCGC]
Assay Provider: R. Kip Guy, St. Jude Children's Research Hospital
Thyroid receptor (TR) regulates many homeostatic processes including basal metabolism, cardiovascular function, body weight, and lipid trafficking. TR modulators are potential therapeutics for obesity and hyperlipidemias but current thyroid analogs have undesirable side effects, particularly cardiac stimulation. This secondary assay characterized selected actives identified in the qHTS for Inhibitors of the Interaction of Thyroid Hormone Receptor and Steroid Receptor Coregulator 2. The human follicular thyroid carcinoma cell line WRO (kindly provided by Dr. M. D. Ringel) stably expresses TRbeta and a luciferase reporter gene fused to TR response element. The effect of compounds on the viability of these cells was assessed by measuring ATP levels. Compounds that reduce cell viability are likely cytotoxic.
NCGC Assay Protocol Summary:
Cells were maintained in RPMI 1640 culture medium supplemented with 10% heat-inactivated FBS, 0.33 mg/ml hygromycin, 0.33 mg/ml geneticin, 50 units/ml penicillin, 50 ug/ml streptomycin. Cells were harvested and resuspended at 330,000 cells/ml in assay medium (50% DMEM 50% F-12 medium without Phenol-Red (Cellgro #16-405-CV), L-glutamine, 10% heat inactivated and charcoal treated FBS, 100 uM non-essential amino acid, 50 units/ml penicillin, 50 ug/ml streptomycin). Cells were dispensed at 10,000 cells/30 ul/well into 384 well plates (Corning 3917) and incubated 12 h at 37 C and 5% CO2. Compounds and T3 (100nM final concentration) were added using a pin tool and plates were incubated 16 h incubation at 37 C and 5% CO2. Following incubation, plates were equilibrated at ambient temperature for 30 min, 20 ul of CellTiter-Glo (Promega) was added and luminescence was detected by an EnVision (PerkinElmer).

Question: With `COc1cc(C(c2c(C)[nH][nH]c2=O)c2c(C)[nH][nH]c2=O)ccc1OC(=O)c1cccc(C)c1` as the molecule, how does the “activity change, negative = cytotoxicity” value read?
Answer: The value was -3.92% [at 59.9 µM] (inactive).

Question: Which “activity change, negative = cytotoxicity” value does the source give for `O=c1cc(C23CC4CC(CC(C4)C2)C3)[nH][nH]1` here?
Answer: Its value is -14.5% (inactive).

Question: Which “activity change, negative = cytotoxicity” value does the source give for `Cc1cc(C)cc(OCC(=O)NCCc2nc3ccccc3[nH]2)c1` here?
Answer: The value was -5.54% [at 59.9 µM] (inactive).

Question: With `C=CCNC(=O)/C(C#N)=C\c1cc(Cl)c(OCC)c(OC)c1` as the molecule, how does the “activity change, negative = cytotoxicity” value read?
Answer: The value was -23.3% (inactive).

Question: With `Cc1ccc(OC(=S)Nc2ccc(O)cc2)cc1` as the molecule, how does the “activity change, negative = cytotoxicity” value read?
Answer: The value was -16.5% (inactive).

Question: For `CN(C(=S)Nc1cccnc1)c1ccc(O)cc1`, which “activity change, negative = cytotoxicity” value is on record?
Answer: The value was 10.6% (inactive).

Question: For `Cc1cc(N=Cc2c(O)ccc3ccccc23)no1`, which “activity change, negative = cytotoxicity” value is on record?
Answer: The value was -15.4% (inactive).

Question: For `Cc1cc2c(NC(=O)Nc3ccccc3)cccc2nn1`, which “activity change, negative = cytotoxicity” value is on record?
Answer: Its value is -20% (inactive).

Question: With `O=C(NNc1cc(N2CCOCC2)nc(N2CCOCC2)n1)c1ccc([N+](=O)[O-])cc1` as the molecule, how does the “activity change, negative = cytotoxicity” value read?
Answer: The value was -11.2% (inactive).

Question: With `CCOc1cc(N2CCOCC2)c(OCC)cc1NC(C)C(=O)N1CCN(CC)CC1` (stereo not given) as the molecule, how does the “activity change, negative = cytotoxicity” value read?
Answer: The value was -2.87% (inactive).

Question: With `COc1ccc(C(=O)/C=C/Nc2ccc(S(=O)(=O)Nc3ncccn3)cc2)cc1` as the molecule, how does the “activity change, negative = cytotoxicity” value read?
Answer: Its value is -16.8% (inactive).

Question: With `CCOc1ccc(C2=Cc3cc(OC)c(OC)cc3C(=C(Cl)Cl)O2)cc1` as the molecule, how does the “activity change, negative = cytotoxicity” value read?
Answer: Its value is -12.9% (inactive).

Question: Which “activity change, negative = cytotoxicity” value does the source give for `Nc1c(C(=O)NCc2ccco2)c2nc3ccccc3nc2n1CCc1ccccc1` here?
Answer: Its value is -13.6% (inactive).

Question: With `CN(CCO)c1nc(N)c2c(N)nc3c(c2c1C#N)CC(=O)N3C1CCCC1` as the molecule, how does the “activity change, negative = cytotoxicity” value read?
Answer: Its value is 4.93% (inactive).

Question: For `CCc1ccc2c(c1)c1nc(C)sc1n2CC`, which “activity change, negative = cytotoxicity” value is on record?
Answer: Its value is -5.58% (inactive).

Question: For `CC(NC(=O)Nc1ccc(O)cc1)(C(F)(F)F)C(F)(F)F`, which “activity change, negative = cytotoxicity” value is on record?
Answer: Its value is 9.82% (inactive).

Question: Which “activity change, negative = cytotoxicity” value does the source give for `Cn1c(-c2ccc(=O)[nH]c2)nc2ccccc21` here?
Answer: The value was -11.4% (inactive).

Question: Which “activity change, negative = cytotoxicity” value does the source give for `CC1=NN(Cc2ccccc2)C(=O)C1` here?
Answer: The value was 6.13% (inactive).

Question: Which “activity change, negative = cytotoxicity” value does the source give for `Nc1cc(-c2ccncc2)c[nH]c1=O` here?
Answer: The value was 12.5% [at 26.8 µM] (inactive).

Question: For `Nc1cnccc1C(=O)O`, which “activity change, negative = cytotoxicity” value is on record?
Answer: Its value is -9.24% (inactive).

Question: For `CCC(NC(=O)Nc1ccc(O)cc1)(C(F)(F)F)C(F)(F)F`, which “activity change, negative = cytotoxicity” value is on record?
Answer: The value was 8.19% (inactive).

Question: With `O=C(O)C1C2C=CC(O2)C1C(=O)Nc1ccc(S(=O)(=O)N2CCc3ccccc32)cc1` (stereo not given) as the molecule, how does the “activity change, negative = cytotoxicity” value read?
Answer: Its value is 1.57% (inactive).

Question: For `Oc1ccc2ccccc2c1/C=N/c1nccs1`, which “activity change, negative = cytotoxicity” value is on record?
Answer: The value was 0.358% (inactive).

Question: Which “activity change, negative = cytotoxicity” value does the source give for `O=C(O)/C=C/C(=O)Nc1ccc(OC(F)(F)F)cc1Br` here?
Answer: Its value is -13.9% (inactive).

Question: Which “activity change, negative = cytotoxicity” value does the source give for `Cc1ccc(-c2nc(S(=O)(=O)c3ccc(F)cc3)c(SCC(=O)NCC3CCCO3)o2)cc1` (stereo not given) here?
Answer: Its value is 9.56% (inactive).

Question: Which “activity change, negative = cytotoxicity” value does the source give for `CN1c2ccccc2C(C)(C)C12C=Nc1c(cc(N3CCOCC3)c3ccccc13)O2` (stereo not given) here?
Answer: Its value is -10.5% (inactive).

Question: Which “activity change, negative = cytotoxicity” value does the source give for `Cc1nc2ccccc2n2c(O)c(CC(=O)O)cc12` here?
Answer: Its value is 0.278% (inactive).

Question: Which “activity change, negative = cytotoxicity” value does the source give for `CCSc1ncc(Cl)c(C(=O)Nc2nc3ccc(OC)cc3s2)n1` here?
Answer: The value was 3.92% [at 59.9 µM] (inactive).

Question: Which “activity change, negative = cytotoxicity” value does the source give for `O=C(/C=C/c1ccco1)NC(=S)Nc1cc(C(F)(F)F)ccc1N1CCOCC1` here?
Answer: The value was -20.7% (inactive).

Question: Which “activity change, negative = cytotoxicity” value does the source give for `Cn1cc(/C=C2\SC(=S)N(NC(=O)c3ccccc3)C2=O)c2ccccc21` here?
Answer: Its value is 20.4% (inactive).

Question: For `O=C(O)[C@H]1CN(CCCP(=O)(O)O)CCN1`, which “activity change, negative = cytotoxicity” value is on record?
Answer: The value was -100% [at 59.9 µM] (inactive).

Question: With `Cc1cccc(Cn2c(C(=O)OC(C)C)cc3c2ccn3C)c1` as the molecule, how does the “activity change, negative = cytotoxicity” value read?
Answer: Its value is -28.9% (inactive).

Question: Which “activity change, negative = cytotoxicity” value does the source give for `Cc1c(C#N)c(O)n(CCO)c(=O)c1N=Nc1ccc2c(c1)COC2=O` here?
Answer: Its value is -16% (inactive).

Question: For `COC(=O)c1ccccc1-c1ccc(C(c2c(C)[nH][nH]c2=O)c2c(C)[nH][nH]c2=O)o1`, which “activity change, negative = cytotoxicity” value is on record?
Answer: Its value is -2.46% (inactive).

Question: For `CCCc1nc2c(=O)n(C)c(=O)nc-2n(C)n1`, which Potency is on record?
Answer: The Potency was 794 nM (active).

Question: With `CC(=O)c1cccc(NC(=O)COC(=O)c2ccc(S(C)(=O)=O)c([N+](=O)[O-])c2)c1` as the molecule, how does the “activity change, negative = cytotoxicity” value read?
Answer: The value was 34.6% (inactive).

Question: For `Cc1cc2ccccc2n1CCNC(=O)C(C)Oc1ccccc1` (stereo not given), which “activity change, negative = cytotoxicity” value is on record?
Answer: The value was -12.1% (inactive).

Question: For `CCC(C)NC(=O)COC(=O)c1csc2c1CCCC2` (stereo not given), which “activity change, negative = cytotoxicity” value is on record?
Answer: The value was -0.105% (inactive).

Question: For `C=CCNC(=O)/C(C#N)=C/c1c(C)nn(-c2ccc(Cl)cc2)c1Cl`, which “activity change, negative = cytotoxicity” value is on record?
Answer: The value was -7.83% (inactive).

Question: With `CCOc1ccc(NC(=O)C(c2ccccn2)N(C(=O)CCl)c2ccc(F)cc2)cc1` (stereo not given) as the molecule, how does the “activity change, negative = cytotoxicity” value read?
Answer: The value was -6.25% (inactive).
